Measurements taken from PubChem BioAssay (EPA / NIEHS).
Where “and” joins values, the source holds several entries; their conditions need not be identical. Equal entries are not always repeated. Records with an inconclusive call do not appear. Some structures have more than one record in an assay (separate samples or runs), and their calls can disagree. Calls of active or inactive are those of the source. How the source made its calls, unless noted: active means hit-call score of the fitted dose curve at least 0.9, where 1 is the maximum; inconclusive means response in the unintended direction; inactive means score below 0.9.

Assays:
[1] = TOX21_p53_BLA_p2_viability: Viability Assessment in the Tox21 HCT-116 p53 Agonism Beta-lactamase Assay, Phase 2 (AID 2283591);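 further: compound exposure lasted 16 h at 37 °C; actives lower the ATP signal meaning cytotoxicity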
Summary of the method: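 HCT-116 p53-bla cells (4000/well) rested 5 h at 37C, then received compounds in DMSO (217-fold dilution) for 16 h at 37C, 5% CO2. After the CCF4 read, CellTiter-Glo was added; ATP luminescence was read after 30 min at room temperature.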

[2] = target: Cellular tumor antigen p53 (Homo sapiens) (UniProt P04637); assay: TOX21_p53_BLA_p2_ratio: Tox21 HCT-116 p53 Agonism Beta-lactamase Assay, Ratio, Phase 2 (AID 2283592)
Summary of the method: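 DMSO-normalized, positive-direction endpoint derived from the 460 nm/530 nm FRET ratio in HCT116 p53 beta-lactamase reporter cells exposed 16 h at 37C and loaded with CCF4-AM for 2 h.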

[3] = target: bovine Estrogen Receptor (ER), ESR1 (gene 407238) (UniProt P49884); assay: NVS_NR_bER: NovaScreen (NVS) Nuclear Receptor Binding Assay for bovine Estrogen Receptor (ER) (AID 2283345);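 further: actives lower the bound radioligand count which means they displace the ER ligand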
Summary of the method: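 Scintillation counting of displaced radioligand gave the readout; bovine uterine membrane extract supplied the receptor. Measured 18 h post-dose, normalized to DMSO baseline. Single 25 uM duplicate screen preceded concentration-response follow-up.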

[4] = TOX21_p53_BLA_p3_viability: Viability Assessment in the Tox21 HCT-116 p53 Agonism Beta-lactamase Assay, Phase 3 (AID 2283593);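 further: cells exposed to compound for 16 h before reading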
Summary of the method: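 HCT-116 cells (4000/well) rested 5 h at 37C, then got DMSO compounds by pin tool (217-fold dilution) for 16 h at 37C, 5% CO2. After the bla read, CellTiter-Glo was added and luminescence read at 30 min, room temperature.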

[5] = target: Cellular tumor antigen p53 (Homo sapiens) (UniProt P04637); assay: TOX21_p53_BLA_p3_ratio: Tox21 HCT-116 p53 Agonism Beta-lactamase Assay, Ratio, Phase 3 (AID 2283596)
Summary of the method: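 Cells were seeded at 4000/well, rested 5 h at 37C, then dosed with DMSO compound solutions (217-fold dilution) for 16 h. CCF4-AM substrate was loaded for 2 h at room temperature, and the 460/530 nm emission ratio was fitted for gain of signal versus DMSO.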

[6] = TOX21_p53_BLA_p4_viability: Viability Assessment in the Tox21 HCT-116 p53 Agonism Beta-lactamase Assay, Phase 4 (AID 2283597);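 further: hits lower the luminescence signal meaning cytotoxicity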
Summary of the method: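 In this multiplexed secondary endpoint, HCT116 cells (4000 per well, compound at 5 h, 16 h treatment) received CellTiter-Glo after the beta-lactamase read. Luminescence after 30 min RT reflects ATP, and falling signal marks cytotoxicity.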

[7] = target: Cellular tumor antigen p53 (Homo sapiens) (UniProt P04637); assay: TOX21_p53_BLA_p5_ratio: Tox21 HCT-116 p53 Agonism Beta-lactamase Assay, Ratio, Phase 5 (AID 2283599)
Summary of the method: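 HCT-116 cells carrying a p53-inducible beta-lactamase reporter were seeded at 4000 cells/well and dosed after 5 h with compound in DMSO (217-fold dilution). After 16 h at 37C, CCF4-AM substrate was added for 2 h, and the 460/530 nm emission ratio was scored as gain-of-signal versus DMSO.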

[8] = TOX21_p53_BLA_p5_viability: Viability Assessment in the Tox21 HCT-116 p53 Agonism Beta-lactamase Assay, Phase 5 (AID 2283600)
Summary of the method: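 Here cell health was gauged by ATP levels in wells holding 4000 cells, each treated 16 h with DMSO-delivered compounds at 217-fold dilution; reduced luminescence marked toxicity.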

[9] = target: Cellular tumor antigen p53 (Homo sapiens) (UniProt P04637); assay: TOX21_p53_BLA_p4_ratio: Tox21 HCT-116 p53 Agonism Beta-lactamase Assay, Ratio, Phase 4 (AID 2283601)
Summary of the method: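 HCT116 cells carrying an inducible beta-lactamase reporter were plated at 4000 cells/well, rested 5 h, then exposed to compounds in DMSO (217-fold dilution) for 16 h at 37C. CCF4-AM substrate was loaded 2 h at room temperature; 460/530 nm emission ratio scored gain-of-signal versus DMSO.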

[10] = CCTE_Harrill_HTTr_Viability_MCF7: CCTE's 6-hour Cell Viability Assessment for the High-Throughput Transcriptomics (HTTr) Platform, in MCF-7 cells cultured in DMEM + 10% fetal bovine serum, Harrill Lab (AID 2284010; active means hit-call score of the fitted dose curve at least 0.9, where 1 is the maximum; inactive means score below 0.9)
Summary of the method: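 Read-out is propidium iodide gain of signal by high-content imaging, reflecting membrane integrity loss. Measurements are taken 6 h after dosing, eight concentrations per chemical, with DMSO serving as baseline for bidirectional curve fitting.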

[11] = CCTE_Harrill_HTTr_Apoptosis_MCF7: CCTE's 6-hour Apoptosis Assessment for the High-Throughput Transcriptomics (HTTr) Platform, in MCF-7 cells cultured in DMEM + 10% fetal bovine serum, Harrill Lab (AID 2284011; active means hit-call score of the fitted dose curve at least 0.9, where 1 is the maximum; inactive means score below 0.9)
Summary of the method: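 Apoptosis in MCF-7 cells grown in DMEM with 10% fetal bovine serum was scored after a six hour exposure by high content imaging of caspase-3/7 activation (CellEvent Caspase 3/7 Green), with DMSO serving as negative control and baseline.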

[12] = target: Estrogen receptor (Homo sapiens) (UniProt P03372); assay: NVS_NR_hER: NovaScreen (NVS) Nuclear Receptor Binding Assay for human Estrogen Receptor (ER) (AID 2283348)
Summary of the method: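 Radiodetection of ligand displacement in a lysate-based, cell-free format using MCF7 extracts, read at 18 hours. Duplicate 25 uM primary testing, then concentration series for actives.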

Measured: AC50

Sequence of bovine Estrogen Receptor (ER), ESR1 (gene 407238) (P49884 whole entry, looked up): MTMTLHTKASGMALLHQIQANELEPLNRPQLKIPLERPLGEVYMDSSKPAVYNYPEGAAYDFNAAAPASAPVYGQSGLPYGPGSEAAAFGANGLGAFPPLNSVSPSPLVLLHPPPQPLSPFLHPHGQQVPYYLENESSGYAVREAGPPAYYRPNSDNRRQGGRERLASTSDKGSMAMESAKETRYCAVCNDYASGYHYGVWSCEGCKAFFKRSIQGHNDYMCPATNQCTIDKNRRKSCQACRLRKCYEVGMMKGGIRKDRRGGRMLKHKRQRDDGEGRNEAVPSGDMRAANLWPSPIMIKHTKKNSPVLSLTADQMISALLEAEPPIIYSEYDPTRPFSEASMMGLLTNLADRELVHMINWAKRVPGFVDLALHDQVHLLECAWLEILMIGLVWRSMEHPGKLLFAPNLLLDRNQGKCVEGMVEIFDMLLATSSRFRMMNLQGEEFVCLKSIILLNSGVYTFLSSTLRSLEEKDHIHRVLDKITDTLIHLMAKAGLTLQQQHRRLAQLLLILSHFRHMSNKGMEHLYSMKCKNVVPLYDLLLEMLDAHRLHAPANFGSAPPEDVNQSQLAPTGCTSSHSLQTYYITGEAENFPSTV
Sequence of Cellular tumor antigen p53 (Homo sapiens) (P04637 whole entry, looked up): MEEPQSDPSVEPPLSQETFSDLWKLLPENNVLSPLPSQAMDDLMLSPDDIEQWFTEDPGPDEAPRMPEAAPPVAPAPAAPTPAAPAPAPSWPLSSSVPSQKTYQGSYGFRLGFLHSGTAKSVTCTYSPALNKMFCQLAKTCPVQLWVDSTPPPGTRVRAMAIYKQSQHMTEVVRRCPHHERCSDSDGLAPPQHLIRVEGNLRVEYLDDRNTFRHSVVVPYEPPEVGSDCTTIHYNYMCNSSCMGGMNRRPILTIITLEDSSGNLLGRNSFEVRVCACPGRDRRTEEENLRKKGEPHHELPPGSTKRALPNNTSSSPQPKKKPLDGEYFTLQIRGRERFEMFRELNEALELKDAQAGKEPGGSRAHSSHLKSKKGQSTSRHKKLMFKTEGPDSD
Sequence of Estrogen receptor (Homo sapiens) (P03372 whole entry, looked up): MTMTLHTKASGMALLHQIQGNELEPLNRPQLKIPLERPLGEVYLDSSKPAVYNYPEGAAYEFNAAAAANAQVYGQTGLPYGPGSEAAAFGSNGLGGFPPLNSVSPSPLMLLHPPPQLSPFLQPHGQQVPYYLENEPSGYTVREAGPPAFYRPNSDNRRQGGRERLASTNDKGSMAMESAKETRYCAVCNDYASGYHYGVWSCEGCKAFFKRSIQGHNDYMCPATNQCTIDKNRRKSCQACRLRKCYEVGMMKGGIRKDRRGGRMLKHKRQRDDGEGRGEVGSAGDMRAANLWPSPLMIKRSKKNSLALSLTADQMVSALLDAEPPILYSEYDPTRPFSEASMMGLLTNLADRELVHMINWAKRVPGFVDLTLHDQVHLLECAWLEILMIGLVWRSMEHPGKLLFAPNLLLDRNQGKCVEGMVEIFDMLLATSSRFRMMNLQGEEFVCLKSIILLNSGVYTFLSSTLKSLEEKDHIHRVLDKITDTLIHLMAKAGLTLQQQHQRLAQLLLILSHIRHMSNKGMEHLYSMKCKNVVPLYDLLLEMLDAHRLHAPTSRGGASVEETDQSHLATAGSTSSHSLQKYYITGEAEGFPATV

ClC(Cl)(Br)Br
inactive: [1] | [2]

CCC(=O)C(=O)CC
inactive: [3] | [1] | [2] | [4] | [5] | [6] | [7] | [8] | [9]

CCCCCCC/C=C/C=O
inactive: [3] | [1] | [2] | [4] | [5] | [6] | [7] | [9]

CNCCC(Oc1ccc(C(F)(F)F)cc1)c1ccccc1 (stereo not drawn)
inactive: [1] | [2] | [4] | [5] | [7] | [8] | [9]
active: [1] 68.1 µM | [4] 74 µM | [6] 67.3 µM and 33.8 µM | [8] 73.2 µM | [10] 75.8 µM | [11] 69.4 µM

COc1cc(C(=S)N2CCOCC2)cc(OC)c1OC
inactive: [1] | [2]

CCCCCCCCCCCCN(CCO)CCO
inactive: [3]
active: [1] 69.7 µM | [2] 46.9 µM | [4] 64.3 µM | [5] 49.2 µM | [6] 53.4 µM | [7] 75.6 µM | [8] 59.3 µM | [9] 69.1 µM

CC1=C(/C=C/C(C)=C/C=C/C(C)=C/C(=O)Nc2ccc(O)cc2)C(C)(C)CCC1
active: [1] 44.5 µM | [2] 62.4 µM | [4] 62.5 µM | [5] 74.6 µM | [6] 53.7 µM and 35 µM | [7] 73.6 µM and 37.7 µM | [8] 43.7 µM and 37.9 µM | [9] 72.5 µM and 36.6 µM
inactive: [1] | [2] | [4] | [5]

CC(C)(C)CC(C)(C)c1ccc(OCCO)cc1
inactive: [1] | [2] | [4] | [5] | [6] | [7] | [8] | [9]
active: [2] 5.43 µM | [6] 35.6 µM

C[C@@H]1[C@H](O)[C@@H](C)/C=C/C=C/C=C/C=C/C=C/C=C/C=C/[C@H](O[C@@H]2O[C@H](C)[C@@H](O)[C@H](N)[C@@H]2O)C[C@@H]2O[C@](O)(C[C@@H](O)C[C@@H](O)[C@H](O)CC[C@@H](O)C[C@@H](O)CC(=O)O[C@H]1C)C[C@H](O)[C@H]2C(=O)O
active: [1] 72.4 µM
inactive: [1] | [2] | [4] | [5] | [6] | [7] | [8] | [9] | [10] | [11]

COC(=O)CCCC(=O)O
inactive: [12] | [1] | [2] | [4] | [5] | [8] | [9]

CC(O)(c1ccc(Cl)cc1)c1ccc(Cl)cc1
inactive: [3] | [12] | [1] | [4] | [5] | [6] | [7] | [9]

CCCCCCCCCCCCCCCCCCOCC(COP(=O)([O-])OCC[N+](C)(C)C)OC (stereo not drawn)
active: [1] 36.3 µM | [2] 43.6 µM

Cc1cccc(NC(=S)N(C)C)c1
inactive: [3]

CNC(=O)Nc1ccc(Cl)c(Cl)c1
inactive: [3] | [1] | [2] | [4] | [5] | [6] | [7] | [8] | [9]

S=c1nc[nH]c2nc[nH]c12
inactive: [1] | [8]
active: [1] 1.56 µM | [2] 7.89 µM and 10.1 µM | [4] 674 nM and 2.62 µM | [5] 9.95 µM and 8 µM | [6] 1.65 µM and 3 µM | [7] 11.1 µM and 8.01 µM | [9] 6.3 µM and 6.4 µM

COC(=O)CCC(=O)O
inactive: [1]

O=C(OCCOCCO)c1ccccc1Nc1cccc(C(F)(F)F)c1
inactive: [1] | [2]

CCC[C@@H]1C[C@@H](C(=O)N[C@@H]([C@H]2O[C@H](SC)[C@H](O)[C@@H](O)[C@H]2O)[C@@H](C)O)N(C)C1
inactive: [1] | [2] | [4] | [5]

CCCCCCCCCC(=O)NO
active: [2] 23.1 µM | [9] 24.3 µM
inactive: [1] | [2] | [4] | [5] | [6] | [7] | [8] | [9]

CSc1ccc2c(c1)N(CCC1CCCCN1C)c1ccccc1S2 (stereo not drawn)
inactive: [4] | [5]
active: [1] 37 µM and 75.4 µM | [2] 43.6 µM and 79 µM | [4] 73 µM | [6] 35.8 µM and 59.3 µM | [7] 43.3 µM and 86 µM | [8] 43.8 µM and 85.2 µM | [9] 43.4 µM and 82.3 µM

NNCCc1ccccc1
inactive: [1] | [2] | [4] | [5] | [6] | [7] | [8] | [9]
active: [6] 74.1 µM

C#C[C@]1(OC(C)=O)CC[C@H]2[C@@H]3CCC4=C[C@@H](OC(C)=O)CC[C@@H]4[C@H]3CC[C@@]21C
active: [1] 36.9 µM and 34.4 µM | [4] 37.3 µM | [7] 43 µM | [8] 36.7 µM
inactive: [2] | [4] | [5] | [6] | [7] | [8] | [9] | [10] | [11]

CC(C)[C@H](N)C(=O)OCCOCn1cnc2c(=O)[nH]c(N)nc21
inactive: [1] | [2] | [4] | [5] | [6]

O=[N+]([O-])c1cccc(C(F)(F)F)c1
inactive: [1] | [2] | [4] | [5]

COC(=O)C1=C(C)NC(C)=C(C(=O)OC)C1c1ccccc1[N+](=O)[O-]
active: [4] 38.3 µM
inactive: [1] | [2] | [4] | [5] | [6] | [7] | [8] | [9]
